Screening data deposited in PubChem by several laboratories.
VLA-4 inh = inhibition in human VLA-4 binding assay, primary screen, VLA-4 allosteric modulator project, MLPCN library, flow cytometry, VLA-4 expressing cells; Integrin alpha-4 (Homo sapiens), P13612; ligand binding flow cytometry; inhibition, % (about 7 µM as worked out from the volumes in the protocol); hit rate 0.2% among 330,000; in the data active = inhibition above about 50%
ATG4B inhibitor = ATG4B protease inhibitors, primary screen, biochemical, fluorescence, uHTS; Cysteine protease ATG4B (Homo sapiens), Q9Y4P1; ATG4B cleavage of LC3-PLA2, NBD-HPC fluorescence, 1 h; inhibition, % at 8.33 µM; hit rate 0.51% among 340,000; AID 504462, 2011
NRP1-CendR mod = modulators of CendR peptide binding to NRP-1, primary screen, biochemical, fluorescence polarization, uHTS; Neuropilin-1 (Homo sapiens), O14786; FAM-RPARPAR peptide binding to NRP-1; inhibition, % at 25 µM; hit rate 0.85% among 360,000;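 active = inhibition or corrected inhibition above about 18%, plus a signal ratio from 0.5 to 1.5, limit read from the data, passing the limit was not always enough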
PKA-R2B act = activators of PKA-R2B holoenzyme, primary screen, biochemical, fluorescence polarization, Cy5-IP20, human. PKA-R2B holoenzyme dissociation; R2B truncated from residue 108, S112A mutant; 0% DMSO only, 100% 113 µM cGMP. activation, % at 11.4 µM. hit rate 0.079% among 340,000. AID 504700, 2011;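 active = activation above a cutoff set at the mean over all compounds plus 3 SD, cut at about 18% in these data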;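 also: higher means more holoenzyme dissociation and a rise in polarization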
Target sequence (P31323 whole entry, looked up, other chains not shown, the tested form may be a part): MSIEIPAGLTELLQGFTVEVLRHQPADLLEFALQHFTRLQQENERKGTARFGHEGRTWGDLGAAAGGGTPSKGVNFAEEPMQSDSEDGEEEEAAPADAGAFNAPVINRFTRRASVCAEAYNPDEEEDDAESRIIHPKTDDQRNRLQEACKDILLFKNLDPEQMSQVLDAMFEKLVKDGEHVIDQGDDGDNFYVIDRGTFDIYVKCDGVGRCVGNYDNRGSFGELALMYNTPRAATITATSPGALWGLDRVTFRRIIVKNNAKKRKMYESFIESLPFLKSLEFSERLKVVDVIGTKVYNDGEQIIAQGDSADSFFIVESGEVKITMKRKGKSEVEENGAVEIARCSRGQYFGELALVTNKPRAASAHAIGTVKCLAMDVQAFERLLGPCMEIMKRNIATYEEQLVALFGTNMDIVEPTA
PKA-R1A act = activators of PKA-R1A holoenzyme, primary screen, biochemical, fluorescence polarization, Cy5-IP20, bovine R1A, mouse PKAc. PKA-R1A dissociation; scaled: DMSO 0%, 113 µM cGMP 100%. activation, % at 11.4 µM. hit rate 0.083% among 340,000;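 active = percent activation above the mean of all tested compounds plus 3 SD, cut at about 19% in these data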;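 also: higher means more PKAc released from R1A so a rise in polarization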
VLA-4 mod pick = retest of VLA-4 allosteric modulators, confirmation, cell-based, cherry-picked plates, U937, HUTS-21 LIBS antibody; shares compounds with VLA-4 inh; U937 cells, HUTS-21 LIBS mAb binding, flow cytometry; LDV ligand present at threefold Kd; inhibition, % at 6.7 µM; hit rate 2% among 1,300
Of the large screens only hits and unclear results are named; the others gave an inactive call (follow-up assays come after a bar, where shown). Compounds with a hit are over-represented: about 1.6% of the library has one in this group of screens. Rule as the data show it, unless noted: active = inhibition above about 40%; inactive = the rest.

Cc1ccc(C(=O)CC2(O)C(=O)Nc3ccccc32)s1 (stereo not drawn)	VLA-4 inh 57.9 | VLA-4 mod pick inactive
COc1ccc(S(=O)(=O)NNC(=O)C(=O)NNc2ccccn2)cc1	none
CN(N)c1nc(-c2ccccc2)nnc1C(F)(F)F	NRP1-CendR mod 34.1
CCCS(=O)(=O)N1CCC(C(=O)NC2CCC(C)CC2)CC1 (stereo not drawn)	VLA-4 inh 92.5 | VLA-4 mod pick inactive
Cc1ccc(Oc2cnc3ccccc3n2)cc1	VLA-4 inh 52.6 | VLA-4 mod pick inactive
C=CCNc1ncnc2c1cnn2-c1cccc(C)c1	VLA-4 inh 65.6 | VLA-4 mod pick inactive
Cc1cccc(C)c1NC(=O)C1(C)CSCC(=O)N1Cc1cccs1 (stereo not drawn)	none (no result: VLA-4 inh, ATG4B inhibitor, PKA-R2B act, PKA-R1A act)
O=C(Nc1ccc(Br)cc1)Nc1ccccc1Cl	none | VLA-4 mod pick inactive
CCOC(=O)c1ccc(-c2ccc(N3C(c4cccc(OC)c4)=Cc4ccc(F)cc4C3CC(C)=O)cc2)cc1F (stereo not drawn)	none (no result: VLA-4 inh, ATG4B inhibitor, PKA-R2B act, PKA-R1A act)
CCN(CC)S(=O)(=O)c1ccc(-c2nnc(SCC(=O)N3c4ccccc4CC3C)n2CC)cc1 (stereo not drawn)	NRP1-CendR mod 26
CC(=O)c1c(C)[nH]c(C(=O)CSc2nnc(C3CCCCC3)n2N)c1C	VLA-4 inh 51.9 | VLA-4 mod pick inactive
CCOC(=O)C(C(=O)OCC)C(Nc1ccccc1)c1ccccc1 (stereo not drawn)	none
COC1=C(N)C(=O)c2nc(-c3nc(C(=O)O)c(C)c(-c4ccc(OC)c(OC)c4O)c3N)ccc2C1=O	ATG4B inhibitor 69 (no result: NRP1-CendR mod, PKA-R2B act, PKA-R1A act)
CCCCn1nnnc1C(c1ccccc1)N1CCCN(Cc2ccc(F)cc2)CC1 (stereo not drawn)	none (no result: VLA-4 inh, ATG4B inhibitor, PKA-R2B act, PKA-R1A act)
CC1CCN(S(=O)(=O)N2CCC(C(=O)NC3CCCC3)CC2)CC1	none
O=C(Nc1ccc(CN2CCCCC2)cc1)Nc1ccccc1Cl	none
C/C(=N\NC(=O)CSCc1cccc(Br)c1)c1ccc([N+](=O)[O-])cc1	VLA-4 inh 50.8 | VLA-4 mod pick inactive
Cc1ccc(C(=O)NCCCc2ccccc2)c(Cl)c1	none
CC(C)C1=C2CCCCC2NC(=O)N1 (stereo not drawn)	NRP1-CendR mod 28
Cc1ccc2cc(C(c3nnnn3C3CCCC3)N(Cc3ccco3)Cc3cccs3)c(=O)[nH]c2c1 (stereo not drawn)	none
O=C(Nc1ccccc1[N+](=O)[O-])OCC=Cc1ccccc1	none (no result: VLA-4 inh, ATG4B inhibitor)
CC(C)c1ccc(C2(C)NC(=O)N(CC(=O)NC3CCCC(C)C3C)C2=O)cc1 (stereo not drawn)	VLA-4 inh 51.8 | VLA-4 mod pick inactive
CCn1cc(C(=O)N2CCN(C(=O)c3ccco3)CC2)c2cc(OC)c(OC)cc2c1=O	NRP1-CendR mod 24
CCOC(=O)[C@H]1[C@H]2COc3cc(OC)ccc3[C@@H]2N2C(=O)c3ccc(C)cc3NC(=O)[C@@]12C	none (no result: VLA-4 inh)
Cc1cc(=O)oc2cc(NS(=O)(=O)c3ccc(F)cc3)ccc12	NRP1-CendR mod 36.6
CCC(=O)N[C@@H]1CC[C@@H](CCNC(=O)Nc2ccc(F)cc2)O[C@@H]1CO	none (no result: VLA-4 inh, ATG4B inhibitor, PKA-R2B act, PKA-R1A act)
O=C(CSC1CN(C(c2ccccc2)c2ccccc2)C1)N/N=C/c1ccccc1	NRP1-CendR mod 41
CCOC(=O)CNC(=O)c1ccc2[nH]c3ccccc3c2c1	none | VLA-4 mod pick inactive
CCCCC1=CC2=CC(=O)C(C)(OC(=O)CC)C(=O)C2=CN1Cc1ccc(OC)cc1 (stereo not drawn)	NRP1-CendR mod 35
CC(C)NC(=O)C1(C)CCN1CCC(=O)c1ccccc1 (stereo not drawn)	none (no result: VLA-4 inh, ATG4B inhibitor, PKA-R2B act, PKA-R1A act)
CN1N=C(/C=C/c2ccccc2)CCC1=O	none
CCOC(=O)c1cc(CC)sc1NC(=O)C(c1ccccc1)c1ccccc1	none | VLA-4 mod pick inactive
Cn1c(N)c(C(=O)COC(=O)C2CC(=O)N(Cc3ccccc3)C2)c(=O)n(C)c1=O (stereo not drawn)	none
O=C(Nc1ccc(F)cc1F)N1CCN(C/C=C/c2ccccc2)CC1	VLA-4 inh 55.0 | VLA-4 mod pick inactive
COCCNC(=O)C1CCCN(C(=O)c2ccc(C(F)(F)F)nc2C)CC1 (stereo not drawn)	none (no result: VLA-4 inh, ATG4B inhibitor, PKA-R2B act, PKA-R1A act)
CCOC(=O)c1cnc(-c2ccccc2)nc1Oc1ccccc1	none
CC(C)CC(=O)Nc1ccc2c(c1)nc(CCN1CCCCC1)n2C	none | VLA-4 mod pick inactive
CC(C)NC(=O)CS(=O)(=O)c1ccccc1	VLA-4 inh 50.1 | VLA-4 mod pick inactive
CCOc1ccc(CN2CCN(Cc3cn(CC)nc3C)CC2CCO)cc1 (stereo not drawn)	none | VLA-4 mod pick inactive
CCOc1ccc(NC(=O)CN(c2ccc(OCC)cc2)S(=O)(=O)c2c(C)[nH]c(=O)[nH]c2=O)cc1	none | VLA-4 mod pick inactive
CCCCOc1ccc(C(=O)OCC(=O)Nc2cc(C)c(C)cc2[N+](=O)[O-])cc1	none
CCOC(=O)C1=C[C@@H](C2CCCC2)N(S(=O)(=O)c2ccc([N+](=O)[O-])cc2)[C@H]1c1ccccc1	none (no result: VLA-4 inh, ATG4B inhibitor, PKA-R2B act, PKA-R1A act)
COc1ccc(Cc2nc3ccc(S(N)(=O)=O)cc3[nH]2)cc1OC	VLA-4 inh 102.2 (no result: NRP1-CendR mod, PKA-R2B act, PKA-R1A act) | VLA-4 mod pick inactive
O=C(NCCC1=CCCCC1)C1CCN(c2nnc(-n3cccc3)s2)CC1	VLA-4 inh 56.2 | VLA-4 mod pick inactive
NC(Cc1ccc(Cl)cc1)c1csc(NC(=O)NCC2CCCCC2)n1 (stereo not drawn)	none (no result: VLA-4 inh, ATG4B inhibitor, PKA-R2B act, PKA-R1A act)
CC(=O)OCC1OC(OCc2cn(C[C@H]3CC[C@H](Cn4cc(COC5OC(COC(C)=O)C(OC(C)=O)C(OC(C)=O)C5OC(C)=O)nn4)O3)nn2)C(OC(C)=O)C(OC(C)=O)C1OC(C)=O (stereo partly drawn)	NRP1-CendR mod 19
O=C(CCCC(=O)Nc1cccc(Br)c1)N/N=C/c1cc([N+](=O)[O-])ccc1O	none
CCOc1ccc(/C=c2\sc3nc(-c4ccco4)nn3c2=O)cc1OCC	none
COC(=O)[C@@]12C[C@@H](CC(=O)NCc3ccc(C)o3)C(=O)N(CCc3ccc(OC)c(OC)c3)C1=CCC(C)(C)C2	none (no result: VLA-4 inh, ATG4B inhibitor, PKA-R2B act, PKA-R1A act)
O=S(=O)(CC=CCS(=O)(=O)c1ccccc1)c1ccccc1	none (no result: VLA-4 inh)
O=C(COc1ccc2c3c(c(=O)oc2c1)CCC3)NCCN1CCOCC1	none
CCc1ccc(NC(=S)NC2CC3CCC(C2)N3Cc2ccco2)cc1 (stereo not drawn)	none
O=C(c1cc2nc(-c3ccc(Cl)cc3)cc(C(F)(F)F)n2n1)N1CCOCC1	none | VLA-4 mod pick inactive
